# Sampled rows, rich in hits. Any-hit rate of the full collection: about 3.6%.
# Pf apPOL inh: Pf-apPOL inhibitors, biochemical, fluorescence; AID 1794808, 2022; inhibition, % at 10 µM; hit rate 0.25% among 210,000; Recombinant Pf-apPOL, molecular beacon fluorescence, 1.5 h; Plasmodium falciparum apicoplast DNA polymerase (apPOL)
# mHTT-CaM PPI inh: mutant huntingtin-calmodulin interaction inhibitors – biochemical, AlphaScreen, primary screen | P42858 | AlphaScreen His-mHTT/GST-CaM binding, luminescence | inhibition, % at 15 µM | hit rate 3.6% among 190,000 | AID 1671202, 2021
# Hits are given with their value; – = inactive; · = no result shown. Cut-off read from the data, not from the text of the source: active = inhibition above about 50%; inactive = the rest.
SMILES,Pf apPOL inh,mHTT-CaM PPI inh
Cc1ccc([C@H]2C[C@H](n3cc(C4CC4)nn3)[C@@H](O)CN2CC2CCCCC2)cc1,–,–
C[C@@]12CCC=C[C@H]1[C@H](c1ccc(Br)cc1F)N(Cc1ccccc1)C2=O,–,90
Cc1ccc(C2CC(c3ccccc3O)=NC3(CCN(C)CC3)N2)cc1 (centres undefined),–,–
Cc1ccc2nc(NC(=O)c3cnccn3)sc2c1,–,–
c1ccc(CCNc2ncnc3ccccc23)cc1,–,–
Cc1ccc(/C=C/C2=NC(=C\c3cccc(Br)c3)/C(=O)O2)cc1,–,–
CC1CCN(CC(=O)N2N=C(c3ccccc3Cl)CC2c2cccn2C)CC1 (centres undefined),–,84
CNc1ccc([N+](=O)[O-])cc1-n1cc2c(c1-c1ccccc1)c(=O)n(C)c(=O)n2C,65,–
O=C(Oc1cccc2cccnc12)c1c(F)cccc1F,–,·
CC(C)(C)c1ccc(OCC(O)CN2CCN(CCO)CC2)cc1 (centres undefined),–,–
CC(=O)Nc1nc(C)c(-c2csc(Nc3ccc([N+](=O)[O-])cc3)n2)s1,–,–
O=C(Nc1cccc(Cl)c1)c1cccc(NC(=O)C(F)(F)F)c1,–,–
C=CCn1c(SCC(=O)c2ccc(Cl)cc2)nc2ccccc2c1=O,–,–
O=C(Cn1nc2c(c1NC(=O)C1COc3ccccc3O1)CSC2)NCc1ccco1 (centres undefined),–,94
N#CC1=C(N)Oc2n[nH]c(-c3ccccn3)c2C1c1ccc(O)cc1 (centres undefined),–,80.0
Cc1ccccc1OCC(=O)Nc1ccc2oc(-c3ccncc3)nc2c1,–,70
COc1ccc(Cl)cc1C(=O)Nc1nnc(-c2ccsc2)o1,–,–
COc1ccccc1NC(=O)c1cccc(N2CCNC(c3ccccc3)C2)n1 (centres undefined),–,71.9
Cc1ccccc1CNC(=O)C1CCN(c2nc3cccnc3s2)CC1,–,–
O=C(c1ccc(Cl)c(Cl)c1)N1CCN(c2ccc([N+](=O)[O-])c3cccnc23)CC1,–,–
O=C(Cc1cccs1)Nc1c2c(nn1-c1ccc(F)cc1)CSC2,–,–
CCCC1CCC2(CC1)CC[C@@H]2OC(=S)Nc1ccccc1Br (some centres undefined),–,–
CCc1cc(C2CCCN2C(=O)c2cc(-c3ccccc3Cl)on2)on1 (centres undefined),–,–
CCSc1nnc(NC(=O)c2ccoc2C)s1,–,–
Cc1ccc(C2=N/C(=C\C(Br)=C\c3ccccc3)C(=O)O2)cc1[N+](=O)[O-],–,57.0
SMILES,Pf apPOL inh,mHTT-CaM PPI inh
CC1CCCC(NC(=O)C2(C)CCC(=O)N2CCc2ccccc2)C1C (centres undefined),–,–
O=C(Nc1cccc2ncccc12)C(c1ccccc1)n1cccc1 (centres undefined),–,78
CCCC(CCC)C(=O)Oc1cc(C)[nH]c(=O)c1[N+](=O)[O-],–,87
Cn1cccc1/C=C1\CCC/C(=C\c2cccn2C)C1=O,–,79
COc1cccc(CNC(=O)c2cn3cc(Cl)ccc3n2)c1,–,–
Cc1cccc(NC(=O)Cc2c[nH]c3ncccc23)c1C,–,–
O=C(O)C1CC=CCC1c1ccc(Cl)cc1Cl (centres undefined),–,·
CC(=O)CC1c2cc(F)ccc2C=C(c2ccsc2)N1c1ccc(-c2cccnc2)cc1 (centres undefined),–,–
Nc1ccc(-c2nc3ccc(Oc4ccc5nc(-c6ccc(N)cc6)[nH]c5c4)cc3[nH]2)cc1,–,84
CCOc1ccccc1NC(=O)C1CC(=O)N(c2ccc(OC)cc2)C1c1ccc(OC)cc1 (centres undefined),–,–
COc1ccc(Br)cc1[C@H]1[C@@H]2C=CCC[C@@]2(C)C(=O)N1Cc1ccccc1,–,90
O=C(c1ccccc1F)N1CCC(c2ccn3ncc(C(=O)N4CCCC4)c3c2)CC1,–,–
O=C(O)COc1ccc2c(c1)OC(=Cc1cccc(Br)c1)C2=O,–,–
CSc1nc2c(c(Nc3ccc(C)cc3)n1)CCC2,–,–
COc1ccccc1/C=C/C1=NC(=C/c2ccc(Cl)cc2Cl)/C(=O)O1,–,–
CC1(C)CC(=O)C2=C(C1)Nc1nc(SCc3ccccc3F)[nH]c(=O)c1C2c1cccc(O)c1 (centres undefined),–,–
COc1ccc(C2CC(=O)Nc3n[nH]c(-c4ccccc4)c32)cc1OC (centres undefined),–,–
CN(C)c1ccc(NC(=O)c2cccc(I)c2)cc1,–,79.5
Cc1nc2sccn2c1-c1csc(Nc2cccc(O)c2)n1,–,73.0
Cc1ccnc(NC(=O)CSc2nc(N)cc(=O)[nH]2)c1,–,–
Cc1nc([N+](=O)[O-])cn1CC(=O)NCc1ccccc1,–,–
CC(=O)Nc1ccc(O)c(C(=O)O)c1,–,·
CCCc1cc(C2CCCN2C(=O)NCC(=O)OCC)no1 (centres undefined),–,–
O=C(O)c1ccc(/C=C/c2ccc3cccc(O)c3n2)cc1,–,–
Cc1cccc(C2=NN(c3ccc(Br)cc3)[C@@H](C(=O)N3CCOC3=O)[C@@H]2c2ccc(F)cc2)c1,–,76
SMILES,Pf apPOL inh,mHTT-CaM PPI inh
Nc1c(C(=O)Nc2ccc(Cl)cc2Cl)sc2[nH]c(=O)c(C(=O)O)cc12,–,–
CCc1ccc(C2=C/C(=C\c3ccc(C)o3)C(=O)O2)cc1,–,69
CCNc1nccc(N2CCC(CC(=O)N3CCN(c4cccc(Cl)c4)CC3)CC2)n1,–,51
Cc1ccc(-n2c(C)ccc2C)c([N+](=O)[O-])c1,–,67
N#CC1=C(S)NC(O)(c2ccccc2)C([n+]2ccc3ccccc3c2)C1c1ccc(F)cc1 (centres undefined),–,75
CN(C)c1ccc(N2CC(=O)SC2=NC#N)cc1,·,55
O=C(CS(=O)(=O)c1cccc2nsnc12)Nc1ccc(Cl)cn1,–,–
O=[N+]([O-])c1cc(Cl)ccc1NCCNS(=O)(=O)c1ccccc1,–,–
O=C(Cc1nc(-c2ccccc2)n[nH]1)Nc1ccccc1,–,–
COc1ccc(N2CCN(c3ncc4c(n3)CCN(Cc3cccc(F)c3)C4)CC2)cc1,–,51.2
O=C(NCCc1cccs1)c1ccc2c(c1)NC(=O)C1CCCCN21 (centres undefined),–,–
Cc1cc(C2C(C#N)=C(N)N(c3ccc(F)cc3)C3=C2C(=O)CCC3)c(C)s1 (centres undefined),–,–
Oc1cccc2ccc(Oc3cccc4cccnc34)nc12,–,–
COc1ccc(NC(=O)CN2C(=O)C(c3ccccc3)=NC23CCCCCC3)cc1,–,–
CC(=O)N1CCN(C(=O)C(C)N2CCc3sccc3C2c2ccccc2C)CC1 (centres undefined),–,–
Cc1ccc(C(=O)N2CCCC(c3nnc(-c4ccccc4)o3)C2)s1 (centres undefined),–,–
Cc1ccc(Nc2nc(-c3ccc([N+](=O)[O-])cc3)cs2)cc1C,–,75
COc1cc(OC)c2c(-c3ccccc3)cc(=O)oc2c1C(CCN1CCOCC1)c1ccc2c(c1)OCO2 (centres undefined),–,84
O=C(Nc1sc2c(c1C(=O)Nc1ccc(Br)cc1)CCCCC2)c1cccnc1,–,–
CCc1cc(C2CCCN2C(=O)c2cc(-c3cccs3)on2)on1 (centres undefined),–,–
CN1CCN(C(=O)c2csc(N3CCN(c4ccccc4F)CC3)n2)CC1,–,–
O=C(CC1(O)C(=O)Nc2ccc(F)cc21)c1cccs1 (centres undefined),–,–
CCn1ccc2oc(C)c(C(=O)N3CCC(C)CC3)c2c1=O,–,–
COc1ccc2cccc(NC(=O)c3ccco3)c2n1,–,–
Cc1cc(C)c(S(=O)(=O)N2CCCC2c2nc(-c3ccccc3C)no2)c(C)c1 (centres undefined),–,–
CCc1ccc(-n2c(SCC(=O)Nc3ccc(OC)cc3OC)nc3[nH]ncc3c2=O)cc1,–,68

# High-throughput results from PubChem.
